Assay results as given in publication PMC7819943, “Rice protein-binding microarrays: a tool to detect cis-acting elements near promoter regions in rice”.
Over roughly 68,000 sequences, “fluorescence intensity (a.u.)” has its median near 9,100; the highest 2% begin near 16,000. Shown is part of a subset that was picked to be rich in the highest values.

Molecular target: OsWRKY34 (Oryza sativa, UniProt Q0JBA9 1-250)
Test: protein-binding microarray (RPBM); PBS, 2% BSA, 51.3 ng/ul salmon testes DNA, 50 uM zinc acetate, 200 nM TF, 25 C, 1 h; high values mean tight binding
Details: protein: recombinant; tags: N-terminal polyhistidine and DsRed monomer fusion (pET32a); label: CyDye5-dUTP incorporated in the synthesized complementary strand; 3' TTTTT single-stranded linker to array surface; dsDNA, one strand shown
Outline: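 The binding signal is fluorescence intensity per feature, in arbitrary units, read on an Axon 4000B scanner. Polyhistidine- and DsRed-tagged transcription factors (N-terminal fusions) from E. coli BL21-CodonPlus were purified on Ni–NTA and applied at 200 nM for 1 h at 25 °C to a double-stranded, BSA-blocked custom Agilent array in buffer with 50 µM zinc acetate.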

Chain of OsWRKY34 (Q0JBA9 entry or part of it): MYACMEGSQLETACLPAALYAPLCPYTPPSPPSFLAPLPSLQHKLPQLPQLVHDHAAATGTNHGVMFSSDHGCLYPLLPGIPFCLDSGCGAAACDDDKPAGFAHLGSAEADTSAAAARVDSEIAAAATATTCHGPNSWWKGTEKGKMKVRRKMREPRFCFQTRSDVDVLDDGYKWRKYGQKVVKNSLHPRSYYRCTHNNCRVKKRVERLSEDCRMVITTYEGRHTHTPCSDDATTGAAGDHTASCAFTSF

Sequence	binding signal
CGTTTGTTGGGTGCGGCGGGCGGGGAGGAGCTCGTGAATGCGGAGTCACCTAGTGCAG	19600 fluorescence intensity (a.u.)
CGGTCTTTGCCAAATTCCCACTCCGCTTGGCTTTCTGGCCCGGAGTCACCTAGTGCAG	8250 fluorescence intensity (a.u.)
GGGATGGATGGAGGCGGCGGTGCTGAGGTGGTGGGACTGTCGGAGTCACCTAGTGCAG	8460 fluorescence intensity (a.u.)
CAGCAGCAGTGGTGGTGGTGGTTTTGGTAGTGGCTGGGAGCGGAGTCACCTAGTGCAG	9780 fluorescence intensity (a.u.)
TACATGTCTTAGAGCTACACATCTCTGATTTTTTTTTACACGGAGTCACCTAGTGCAG	8950 fluorescence intensity (a.u.)
GTTCCAAAATTTTTCTTTAAACTTCCAACATTTTCATCACCGGAGTCACCTAGTGCAG	9190 fluorescence intensity (a.u.)
CTCCATTCTTGTTTGTTCCTTCTTTGCTTTCAGCTGCTTTCGGAGTCACCTAGTGCAG	15000 fluorescence intensity (a.u.)
TTTTGGGGTGGGTTTTGGTATCTGATGCTTACGGGCATCTCGGAGTCACCTAGTGCAG	18100 fluorescence intensity (a.u.)
CTTCTTCGATCTCCGGCAATCGCTCCATCGATCGGCGCTTCGGAGTCACCTAGTGCAG	8370 fluorescence intensity (a.u.)
GGCTCGCGGAGGGCGGGGCTGGGATGGTGGCGGATGGGAGCGGAGTCACCTAGTGCAG	10800 fluorescence intensity (a.u.)
GTTGACCGTTGACCTTTTTGTGGGTCAACTCAATCAAGACCGGAGTCACCTAGTGCAG	16600 fluorescence intensity (a.u.)
GACGCCGTTGACTTTTTATCACATATTTGACCGTTCGTCTCGGAGTCACCTAGTGCAG	20400 fluorescence intensity (a.u.)
GCTGCACAGCTAGTCAACACAAGCTAGTCAAACCGTTGACCGGAGTCACCTAGTGCAG	19200 fluorescence intensity (a.u.)
ACTACTTCCTCTGTTTCTAAATATTTGACGACGTTGATTTCGGAGTCACCTAGTGCAG	8050 fluorescence intensity (a.u.)
TCCTCTTCTGTTTTTCTGTTTTTTTTCGTTTCTCTTCCCTCGGAGTCACCTAGTGCAG	13300 fluorescence intensity (a.u.)
ACCCCAACGCAACCACTCTTCTCTACTACAATCGTTACTCCGGAGTCACCTAGTGCAG	9310 fluorescence intensity (a.u.)
ACAAATGGTCAAACGTTGATAAAAAAGTCAACGGCGTCATCGGAGTCACCTAGTGCAG	20600 fluorescence intensity (a.u.)
TTTTGGATTTTGTTTCATTTTTTTTACATGCATTGGATTACGGAGTCACCTAGTGCAG	8120 fluorescence intensity (a.u.)
GTGGGAGAGGCCGGCCGAGGGGAGGAGAGGGGAGGGGTGCCGGAGTCACCTAGTGCAG	10700 fluorescence intensity (a.u.)

Sequence	binding signal
TGAGCCTTGCTCGTCGGCGGCGAGGTGGGGTGGGGCGGGGCGGAGTCACCTAGTGCAG	20800 fluorescence intensity (a.u.)
TCGTTTTTCTCTTTAGTGTGTGTGTGTTGCGTTTTTGCAACGGAGTCACCTAGTGCAG	10300 fluorescence intensity (a.u.)
CACTTCTTTTCTCTATGGCGGCATCTGAATCTATGTGGATCGGAGTCACCTAGTGCAG	9450 fluorescence intensity (a.u.)
GGGGAAATTTTCACGAGGGAGAGGGAGGGGAGGGATATTTCGGAGTCACCTAGTGCAG	23200 fluorescence intensity (a.u.)
ATATCATGTTTATTATCTTGTTATTTTGGATTAAAATATGCGGAGTCACCTAGTGCAG	9720 fluorescence intensity (a.u.)
GACTTTTTAACACATGTTTGACCGTTCGTCTTATTCAAAACGGAGTCACCTAGTGCAG	10900 fluorescence intensity (a.u.)
GCTACTATCAAGTCATAAGCTTACTACCAAGTTATAGCACCGGAGTCACCTAGTGCAG	8320 fluorescence intensity (a.u.)
TTAAAAAAAAGTCAACGATGATAAATATTTAGAGAGTGAGCGGAGTCACCTAGTGCAG	13100 fluorescence intensity (a.u.)
GTTGACTTTTTTTAAAATATGTTTGACCGTTCATATTATTCGGAGTCACCTAGTGCAG	8770 fluorescence intensity (a.u.)
GCCCAGCCCAGGCCCACCTTATGTTTTGTTGCATCTCTACCGGAGTCACCTAGTGCAG	10700 fluorescence intensity (a.u.)
CTCGCCTGACCCTGTCAAACGCCGGGCCGCGGACCCCGCCCGGAGTCACCTAGTGCAG	8970 fluorescence intensity (a.u.)
TATTTTTGACCAGAGGGAGGGTTTTTTTTTTTTTGAGAGACGGAGTCACCTAGTGCAG	10300 fluorescence intensity (a.u.)
ATACCTCTTGTGTATTAATTAAACATTAGTGTTTCTGTTCCGGAGTCACCTAGTGCAG	48000 fluorescence intensity (a.u.)
GATTTTGACTTTTTACTTGCACTGTTTGACCATTCATATTCGGAGTCACCTAGTGCAG	16300 fluorescence intensity (a.u.)
TTCCTCCGTTTTTTTTATTCCTGCAACTAAAAGGTATTCTCGGAGTCACCTAGTGCAG	8860 fluorescence intensity (a.u.)
TAATACTCCCTCCGTATTTTAATGTATGATGCCGTTGACTCGGAGTCACCTAGTGCAG	10600 fluorescence intensity (a.u.)
AGAGATGCGTGTGTAGGCGGCGGGGAGGGGAGGGCTGTGACGGAGTCACCTAGTGCAG	17700 fluorescence intensity (a.u.)
CACCATTGGGATGGGTGCCTATTTCTTGGAGACCGTTGACCGGAGTCACCTAGTGCAG	17300 fluorescence intensity (a.u.)
GGCCCATCTGACCAAGCCCAGCTCGCGTCGTCGTGTTGATCGGAGTCACCTAGTGCAG	8930 fluorescence intensity (a.u.)

Sequence	binding signal
AAGTACTCCCTCCGTATTTTAATGTATGACGCCGTTGACTCGGAGTCACCTAGTGCAG	9690 fluorescence intensity (a.u.)
TACCGTCGTGCTCCATCAATTCCATCTCCACGTGTTATTGCGGAGTCACCTAGTGCAG	10900 fluorescence intensity (a.u.)
CCTTCTCGGGCTTTGTTGTACGTATGCGTCTCGTGTTGGGCGGAGTCACCTAGTGCAG	8780 fluorescence intensity (a.u.)
ATTCCTCCGCCACAACACCACGCTGACCACAGTCCACCGTCGGAGTCACCTAGTGCAG	8360 fluorescence intensity (a.u.)
CCTTCTTGTCCTGCTCCCGCGCCGGCTCCGACCGGGTCCTCGGAGTCACCTAGTGCAG	8600 fluorescence intensity (a.u.)
GTATGCATTATTATGCTGATTAATTTGGCCTGGTTATTTGCGGAGTCACCTAGTGCAG	8160 fluorescence intensity (a.u.)
GGGGAGGTGGAGATGAGATGAGGCGGCGGGGTGGCGGTGGCGGAGTCACCTAGTGCAG	13700 fluorescence intensity (a.u.)
TAATGGAAGTGGTTTACGTCGCTTCTGTCAATAAACACACCGGAGTCACCTAGTGCAG	48400 fluorescence intensity (a.u.)
ATCCCTCTGGTCGTCTCCTACCTCTCGGTTTCTTCACCCTCGGAGTCACCTAGTGCAG	14600 fluorescence intensity (a.u.)
GGTTGTGTTCTTGTTGGCGAGGAGGAGAGAGGGGTGGGGTCGGAGTCACCTAGTGCAG	14700 fluorescence intensity (a.u.)
TATTTTCCGGATCGAATTGCCACGTAAGGGCCACATCAGTCGGAGTCACCTAGTGCAG	8510 fluorescence intensity (a.u.)
ATACTCCCTTCGTTTCGAAATGTTTGACGCCGTTGACTTTCGGAGTCACCTAGTGCAG	14300 fluorescence intensity (a.u.)
ATTCAAATTTGTCAAACATTGTTTTCTTCTCTTTCATATCCGGAGTCACCTAGTGCAG	8650 fluorescence intensity (a.u.)
GCTATGTAATGTCCCATCCGTGCTGTATAGTTTGGGTTTTCGGAGTCACCTAGTGCAG	17200 fluorescence intensity (a.u.)
TGTGCCGTGACTCGATGTGCTCCTCCATCTCTTGCTGCAACGGAGTCACCTAGTGCAG	8170 fluorescence intensity (a.u.)
CACAGGGCATGAATTGATGAATAGGATGGCCATTTTTTTTCGGAGTCACCTAGTGCAG	65000 fluorescence intensity (a.u.)
TATCCACATACCACCTCTCCATTGGACCACAGTTTCTCTCCGGAGTCACCTAGTGCAG	8340 fluorescence intensity (a.u.)
TGGCATCATCGACCATACACTTTTGTCAATCCGTTCAGCTCGGAGTCACCTAGTGCAG	8910 fluorescence intensity (a.u.)
